# According to the supplement of paper PMC8728848:
# The full list was thinned out, with the strongest signals kept by preference.
# Columns and labels:
# Experiment in all cases: glycan array binding signal (z-score within array); higher = stronger binding
# Details in all cases: glycan notation: IUPAC condensed, linker removed
# [1] = molecular target: Fuc(a1-2)Gal(b1-3)GlcNAc(b1-2)Man(a1-3)[Fuc(a1-2)Gal(b1-3)GlcNAc(b1-2)Man(a1-6)]Man(b1-4)GlcNAc(b1-4)GlcNAc
# Summary of the method: (§1)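 Glycan array data were curated from 3228 arrays in the Consortium for Functional Glycomics database and kept only where the protein sequence was available. Glycan names were converted to IUPAC-condensed notation, and columns mapping to the same glycan were averaged. The binding signal is a within-array Z-score, averaged across arrays of the same protein sequence at different concentrations or buffers and across linkers. Negative Z-scores can be read as non-binding.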
# [2] = molecular target: Fuc(a1-2)Gal(b1-4)GlcNAc(b1-2)Man(a1-3)[Fuc(a1-2)Gal(b1-4)GlcNAc(b1-2)Man(a1-6)]Man(b1-4)GlcNAc(b1-4)[Fuc(a1-6)]GlcNAc
# Summary of the method: as §1
# [3] = molecular target: Fuc(a1-2)[Gal(a1-3)]Gal(b1-3)GlcNAc(b1-3)GalNAc
# Summary of the method: as §1
# [4] = molecular target: Fuc(a1-2)[GalNAc(a1-3)]Gal(b1-4)GlcNAc
# Summary of the method: as §1
# [5] = molecular target: Fuc(a1-2)[GalNAc(a1-3)]Gal(b1-4)GlcNAc(b1-2)Man(a1-3)[Fuc(a1-2)[GalNAc(a1-3)]Gal(b1-4)GlcNAc(b1-2)Man(a1-6)]Man(b1-4)GlcNAc(b1-4)[Fuc(a1-6)]GlcNAc
# Summary of the method: as §1
# [6] = molecular target: Fuc(a1-2)[GalNAc(a1-3)]Gal(b1-4)[Fuc(a1-3)]GlcNAc(b1-3)GalNAc
# Summary of the method: as §1
# [7] = molecular target: Fuc(a1-2)[GalNAc(b1-3)]Gal
# Summary of the method: as §1
# [8] = molecular target: Fuc(a1-3)[Gal(b1-4)]GlcNAc(b1-2)Man(a1-3)[Fuc(a1-3)[Gal(b1-4)]GlcNAc(b1-2)Man(a1-6)]Man(b1-4)GlcNAc(b1-4)GlcNAc
# Summary of the method: as §1
# [9] = molecular target: Gal(a1-3)Gal(b1-4)GlcNAc(b1-2)Man(a1-3)[Gal(a1-3)Gal(b1-4)GlcNAc(b1-2)Man(a1-6)]Man(b1-4)GlcNAc(b1-4)GlcNAc
# Summary of the method: as §1
# [10] = molecular target: Gal(a1-3)Gal(b1-4)GlcNAc(b1-6)GalNAc
# Summary of the method: as §1
# Gal(a1-3)GalNAc = molecular target: Gal(a1-3)GalNAc
# Summary of the method: as §1
# Gal(a1-4)Gal(b1-4)GlcNAc = molecular target: Gal(a1-4)Gal(b1-4)GlcNAc
# Summary of the method: as §1
# Gal(b1-3)GlcNAc = molecular target: Gal(b1-3)GlcNAc
# Summary of the method: as §1
# [11] = molecular target: Gal(b1-3)GlcNAc(b1-2)[Gal(b1-3)GlcNAc(b1-6)]Man(a1-6)[Gal(b1-3)GlcNAc(b1-2)Man(a1-3)]Man(b1-4)GlcNAc(b1-4)GlcNAc
# Summary of the method: as §1
# [12] = molecular target: Gal(b1-3)GlcNAc(b1-6)[Gal(b1-3)]GalNAc
# Summary of the method: as §1
# [13] = molecular target: Gal(b1-3)[Fuc(a1-4)]GlcNAc(b1-2)Man(a1-3)[Gal(b1-3)[Fuc(a1-4)]GlcNAc(b1-2)Man(a1-6)]Man(b1-4)GlcNAc(b1-4)[Fuc(a1-6)]GlcNAc
# Summary of the method: as §1
# [14] = molecular target: Gal(b1-3)[Neu5Ac(a2-6)]GlcNAc(b1-4)Gal(b1-4)Glc
# Summary of the method: as §1
# Gal(b1-4)Gal = molecular target: Gal(b1-4)Gal
# Summary of the method: as §1
# [15] = molecular target: Gal(b1-4)GlcNAc(a1-6)Gal(b1-4)GlcNAc
# Summary of the method: as §1
# [16] = molecular target: Gal(b1-4)GlcNAc(b1-2)Man(a1-3)Man(b1-4)GlcNAc(b1-4)GlcNAc
# Summary of the method: as §1
# [17] = molecular target: Gal(b1-4)GlcNAc(b1-2)Man(a1-3)[Gal(b1-4)GlcNAc(b1-2)Man(a1-6)][Gal(b1-4)GlcNAc(b1-4)]Man(b1-4)GlcNAc(b1-4)[Fuc(a1-6)]GlcNAc
# Summary of the method: as §1
# [18] = molecular target: Gal(b1-4)GlcNAc(b1-2)[Gal(b1-4)GlcNAc(b1-6)]Man(a1-6)[GlcNAc(b1-4)][Gal(b1-4)GlcNAc(b1-2)Man(a1-3)]Man(b1-4)GlcNAc(b1-4)GlcNAc
# Summary of the method: as §1
# [19] = molecular target: Gal(b1-4)GlcNAc(b1-3)Gal(b1-4)GlcNAc(b1-2)[Gal(b1-4)GlcNAc(b1-3)Gal(b1-4)GlcNAc(b1-6)]Man(a1-6)[Gal(b1-4)GlcNAc(b1-3)Gal(b1-4)GlcNAc(b1-2)Man(a1-3)]Man(b1-4)GlcNAc(b1-4)GlcNAc
# Summary of the method: as §1
# [20] = molecular target: Gal(b1-4)GlcNAc(b1-3)Gal(b1-4)GlcNAc(b1-2)[Gal(b1-4)GlcNAc(b1-3)Gal(b1-4)GlcNAc(b1-6)]Man(a1-6)[Gal(b1-4)GlcNAc(b1-3)Gal(b1-4)GlcNAc(b1-2)Man(a1-3)]Man(b1-4)GlcNAc(b1-4)[Fuc(a1-6)]GlcNAc
# Summary of the method: as §1
# [21] = molecular target: Gal(b1-4)GlcNAc(b1-3)Gal(b1-4)GlcNAc(b1-3)Gal(b1-4)GlcNAc(b1-2)Man(a1-3)[Gal(b1-4)GlcNAc(b1-3)Gal(b1-4)GlcNAc(b1-3)Gal(b1-4)GlcNAc(b1-2)Man(a1-6)]Man(b1-4)GlcNAc(b1-4)[Fuc(a1-6)]GlcNAc
# Summary of the method: as §1
# [22] = molecular target: Gal(b1-4)GlcNAc(b1-3)Gal(b1-4)GlcNAc(b1-3)Gal(b1-4)GlcNAc(b1-3)Gal(b1-4)GlcNAc(b1-2)Man(a1-3)[Gal(b1-4)GlcNAc(b1-3)Gal(b1-4)GlcNAc(b1-3)Gal(b1-4)GlcNAc(b1-3)Gal(b1-4)GlcNAc(b1-2)Man(a1-6)]Man(b1-4)GlcNAc(b1-4)GlcNAc
# Summary of the method: as §1
# [23] = molecular target: Gal(b1-4)GlcNAc(b1-3)Gal(b1-4)GlcNAc(b1-3)Gal(b1-4)GlcNAc(b1-3)Gal(b1-4)GlcNAc(b1-3)Gal(b1-4)GlcNAc(b1-2)Man(a1-3)[Gal(b1-4)GlcNAc(b1-3)Gal(b1-4)GlcNAc(b1-3)Gal(b1-4)GlcNAc(b1-3)Gal(b1-4)GlcNAc(b1-3)Gal(b1-4)GlcNAc(b1-2)Man(a1-6)]Man(b1-4)GlcNAc(b1-4)GlcNAc
# Summary of the method: as §1
# [24] = molecular target: Gal(b1-4)GlcNAc(b1-3)Gal(b1-4)GlcNAc(b1-3)Gal(b1-4)GlcNAc(b1-3)Gal(b1-4)GlcNAc(b1-3)Gal(b1-4)GlcNAc(b1-2)Man(a1-3)[Gal(b1-4)GlcNAc(b1-3)Gal(b1-4)GlcNAc(b1-3)Gal(b1-4)GlcNAc(b1-3)Gal(b1-4)GlcNAc(b1-3)Gal(b1-4)GlcNAc(b1-2)Man(a1-6)]Man(b1-4)GlcNAc(b1-4)[Fuc(a1-6)]GlcNAc
# Summary of the method: as §1
# [25] = molecular target: Gal(b1-4)GlcNAc(b1-3)Gal(b1-4)GlcNAc(b1-6)[Gal(b1-3)]GalNAc
# Summary of the method: as §1
# [26] = molecular target: Gal(b1-4)GlcNAc(b1-6)[Gal(b1-3)]GalNAc
# Summary of the method: as §1
binder,measurement,setting,value
"SspB A3vp1 (Streptococcus gordonii), Q54186 (protein) MTNEADYQAKLAAYQTELARVQKANADAKATYEKAVEDNKAKNAAIKAENEEIKQRNAVAKTDYEAKLAKYEADLAKYKKEFAAYTAALAEAESKKKQDGYLSEPRSQSLNFKSEPNAIRTIDSSVHQYGQQELDALVKSWGISPTNPDRKKSRAYSYFNAINSNNTYAKLVLEKDKPVDVTYTGLKNSSFNGKKISKVVYTYTLKETGFNDGTKMTMFASSDPTVTAWYNDYFTSTNINVKVKFYDEEGQLMNLTGGLVNFSSLNRGNGSGAIDKDAIESVRNFNGRYIPISGSSIKIHENNSAYADSSNAEKSLGARWNTSEWDTTSSPNNWYGAIVGEITQSEISFNMASSKSGNIWFAFNSNINAIGVPTKPVAPTAPTQPMYETEKPLEPAPVAPSYENEPTPPVKTPDQPEPSKPAAALEHHHHHH",glycan array binding signal (z-score),[1],6.26
same,glycan array binding signal (z-score),[2],-0.372
same,glycan array binding signal (z-score),[3],0.099
same,glycan array binding signal (z-score),[4],-0.651
same,glycan array binding signal (z-score),[5],0.127
same,glycan array binding signal (z-score),[6],3.5
same,glycan array binding signal (z-score),[7],-1.11
same,glycan array binding signal (z-score),[8],0.062
same,glycan array binding signal (z-score),[9],1.84
same,glycan array binding signal (z-score),[10],-0.506
same,glycan array binding signal (z-score),Gal(a1-3)GalNAc,-0.575
same,glycan array binding signal (z-score),Gal(a1-4)Gal(b1-4)GlcNAc,0.692
same,glycan array binding signal (z-score),Gal(b1-3)GlcNAc,-0.432
same,glycan array binding signal (z-score),[11],1.46
same,glycan array binding signal (z-score),[12],0.011
same,glycan array binding signal (z-score),[13],0.75
same,glycan array binding signal (z-score),[14],-0.063
same,glycan array binding signal (z-score),Gal(b1-4)Gal,-0.088
same,glycan array binding signal (z-score),[15],-0.728
same,glycan array binding signal (z-score),[16],-0.334
same,glycan array binding signal (z-score),[17],3.03
same,glycan array binding signal (z-score),[18],0.194
same,glycan array binding signal (z-score),[19],3.16
same,glycan array binding signal (z-score),[20],3.01
same,glycan array binding signal (z-score),[21],3.73
same,glycan array binding signal (z-score),[22],3.61
same,glycan array binding signal (z-score),[23],3.36
same,glycan array binding signal (z-score),[24],3.38
same,glycan array binding signal (z-score),[25],2.1
same,glycan array binding signal (z-score),[26],0.609
